Laboratory results published in PubChem BioAssay AID652068 (The Scripps Research Institute Molecular Screening Center, 2013).
About 4,000 (93%) of roughly 4,300 compounds were called active. So high a share suggests a set chosen from earlier hits. The list is a sample of the results. Unmarked numbers belong to inactive results.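 Rule for the calls: active = inhibition above its plate's cutoff, the mean test-well inhibition plus 3 SD (cut at about 4.8% in these data); inactive = the rest.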

assay: displacement of TO-PRO-1 from CAG DNA duplex, counter-screen for rCAG RNA repeat binder project, biochemical, fluorescence, TO-PRO-1 dye, d(CAG) DNA oligo (AID 652068); conditions: d(CAG) DNA oligo TO-PRO-1 dye displacement, at 3 µM, hits give high values;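 note: 0% = DNA dye mix with DMSO and 100% = 100 µM mitoxantrone; hits displace the dye from DNA and so lower well fluorescence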

| Structure (SMILES) | inhibition |
| --- | --- |
| COc1ccc2c(c1)[C@@]13CCCCC1[C@@H](C2)NCC3 (some centres not stated) | -5.51% |
| O=C1NC(=O)N(c2ccccc2)C(=O)/C1=C/c1ccc([N+](=O)[O-])s1 | 25.7% (active) |
| COc1cccc(N2C(=O)NC(=O)/C(=C\c3ccc([N+](=O)[O-])s3)C2=O)c1 | 19.4% (active) |
| O=C1CC(=O)N(Cc2ccccc2)C(=O)N1CCCCCCN1C(=O)CC(=O)N(Cc2ccccc2)C1=O | 22.6% (active) |
| COc1ccc(N2C(=O)/C(=C/c3ccco3)C(=O)NC2=S)cc1 | 61.4% (active) |
| CC/C(=N\NC(=O)c1ccccc1O)c1c(O)n(Cc2ccccc2)c(=O)[nH]c1=O | 36.7% (active) |
| O=C1NC(=O)N(Cc2ccco2)C(=O)/C1=C\c1ccc(-c2ccc(F)cc2)o1 | 13.1% (active) |
